The values below come from PubChem BioAssay AID435005 (Broad Institute, 2010).

Structures are written as SMILES. In all, about 300,000 compounds went through this assay and about 2,400 (0.8%) were called active. What follows is part of a selection rich in actives, with near analogues and random picks from the rest. A number with no mark means an inactive call.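 The calls were made as follows: active = Every replicate reaches about 75%, or at least half do and their mean reaches it too (limit read from the data); inconclusive = At least half of replicates reach the limit but their mean does not; inactive = Under half of replicates reach the limit.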

A short description of the test: INS-1E beta cell survival under cytokines – luminescence, primary screen (AID 435005).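 Also: 0% = cytokine-treated negative control wells and 100% = positive control rescue; higher means more ATP so stronger rescue from cytokine killing.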 Particulars: INS-1E cytokine-induced death, ATP luminescence, 48 h; hits give high values; percent of positive-control rescue, neutral wells zero; concentration not given here.
`COc1cc(NC(=O)c2[nH]cnc2C(N)=O)cc(C(=O)Nc2cccc(C(F)(F)F)c2)c1`: the protection from apoptosis was 114% (active).

Regarding `Cc1cccc(C(=O)NNC(=O)c2cccc([N+](=O)[O-])c2)c1`, the protection from apoptosis is -5.35%.

On to `CC(=O)c1c(C)oc2ccc(NS(=O)(=O)c3ccccc3)cc12`, for which the protection from apoptosis was -0.111%.

As for `COc1ccc(S(=O)(=O)N(C)C[C@@H]2Oc3ccc(NS(=O)(=O)c4cn(C)cn4)cc3C(=O)N([C@@H](C)CO)C[C@@H]2C)cc1`, the protection from apoptosis is -2.08%.

As for `O=c1c([N+](=O)[O-])cc(C(F)(F)F)cn1Cc1cccc(Cl)c1`, the protection from apoptosis was -7.45%.

For the compound `S=c1[nH]nc(NCCc2ccccc2)s1`, the protection from apoptosis is -4.61%.

Consider `COc1cc(/C=C/C(=O)OCC(=O)NCCCc2ccccc2)ccc1O`, for which the protection from apoptosis was -1.98%.

For `COc1ccc(C2(c3ccc(OC)cc3)NC(=O)N(CC(=O)Nc3cc(C)on3)C2=O)cc1`, the protection from apoptosis is -3.35%.

Regarding `C[C@]12CC[C@H](O)CC1=CCC1C2CC[C@@]2(C)C1CC[C@@H]2NC(=O)CCC(=O)O` (some centres undefined), the protection from apoptosis is 0.606%.

Take `CN(CC(=O)Nc1ccc(OC(F)F)cc1)S(=O)(=O)/C=C/c1ccccc1`: the protection from apoptosis is -0.758%.

Consider `Cc1ccc(S(=O)(=O)N(C)CC(=O)NCC(c2ccc(F)cc2)N2CCOCC2)cc1` (centres undefined), for which the protection from apoptosis is -2.01%.

Take `C/C(N)=C(/C#N)C(=O)COC(=O)c1cc(-c2cccc(Br)c2)nc2ccccc12`: the protection from apoptosis is -5.26%.

In the case of `NC(=O)CSc1c[nH]c2ccccc12`, the protection from apoptosis was 0.633%.

For the compound `Cc1ccc(C(=O)Nc2ccn(C)n2)cc1`, the protection from apoptosis was -7%.

Regarding `CCCCCCc1cc2cc(-c3nnc(-c4ccccc4)o3)c(=O)oc2cc1O`, the protection from apoptosis was 119% (active).

As for `CCOC(=O)C1=C(CN2CCCCCC2)NC(=O)NC1c1cccc([N+](=O)[O-])c1` (centres undefined), the protection from apoptosis is -5.34%.

Take `Cc1nnc(N/N=C/c2ccccn2)[nH]c1=O`: the protection from apoptosis was 109% (active).

In the case of `COc1cc(OC)c(N2CC(C(=O)Nc3cc(Cl)ccc3N3CCOCC3)CC2=O)cc1Cl` (centres undefined), the protection from apoptosis is 26.3%.

On to `Cc1cc(C(=O)NNC(=O)c2ccccc2O)c(C)o1`, for which the protection from apoptosis was -1.18%.

`Cc1ccc(CC(=O)Nc2ccc(S(=O)(=O)N3CCOCC3)cc2)cc1C`: the protection from apoptosis was 0.192%.

With `CCCCCCn1c(CN2CCCCC2)nc2c1c(=O)n(C)c(=O)n2C`, the protection from apoptosis is 2.42%.

Consider `CC(=O)NCCC(=O)Nc1nc(-c2ccc3c(c2)OCCO3)cs1`, for which the protection from apoptosis was -3.86%.

For the compound `CC(=O)Nc1ccc(S(=O)(=O)Nc2ccc(N3CCCCC3)cc2)cc1`, the protection from apoptosis was 119% (active).

On to `CCOc1cc(N2CCOCC2)c(OCC)cc1NC(=O)COc1cccc2cccnc12`, for which the protection from apoptosis was 102% (active).
